Sampled rows, rich in hits. Any-hit rate of the full collection: about 3%.
KLF5 inh: KLF5 expression inhibitors, primary screen, DLD-1 cells, luminescence. DLD-1 KLF5 promoter-luciferase reporter. inhibition, % at 5 µM. hit rate 0.23% among 290,000;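 active = inhibition above a per-plate limit of that plate's mean compound inhibition plus 3 SD, cut at about 60% in these data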;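 also: higher means less KLF5 promoter-driven luciferase light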
IEC-6 tox: cytotoxicity in IEC-6 intestinal epithelial cells, primary screen, cytotoxicity control for KLF5 inhibitor project, cell-based, luminescence; IEC-6 cytotoxicity, luminescence viability; inhibition, % at 5 µM; hit rate 0.78% among 290,000; AID 1825, 2009; in the data active = inhibition above about 22%
CSC inhib: cancer stem cell viability inhibitors, primary screen, luminescence; hit rate 1.1% among 300,000; cancer stem cell-like cells viability; inhibition, % at 7.5 µM; AID 2717, 2010; in the data active = inhibition above about 75%; inconclusive = no clear call, values can overlap the other calls; tested in HMLE shEcad cells
aSyn 5UTR inh: MLPCN primary screen, SNCA 5' untranslated region; hit rate 0.82% among 300,000; alpha-synuclein 5'UTR reporter, inhibitor activity; inhibition, % (tested at 7.5 µM); in the data active = inhibition above about 60%; inconclusive = no clear call, values can overlap the other calls;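 also: H4 neuroglioblastoma cells stably carrying SNCA 5'UTR luciferase fusion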
SKKanGAS inh: S. pyogenes SKKanGAS growth inhibitors in kanamycin, primary screen, streptokinase expression inhibitor project, SKKanGAS strain, BacTiter-Glo luminescence. hit rate 1.3% among 300,000. inhibition, % at 7.5 µM. 6 h. AID 1662, 2009;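 active = mean replicate score, as percent of positive control median, at least 50; inconclusive = mean below 50 but one replicate at or above 50; inactive = mean and every replicate below 50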;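 also: strain carries kanamycin resistance gene driven by streptokinase promoter and grows in 40 µg/ml kanamycin; loss of luminescence reflects streptokinase promoter inhibition or plain growth inhibition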
Of the large screens only hits and unclear results are named; the others gave an inactive call.

O=C(COc1ccccc1)NNC(=S)NC(=O)c1ccccc1	SKKanGAS inh 75 (no result: CSC inhib)
O=C1N/C(=N\N=C\c2ccc3ncccc3c2)SC1Cc1ccc(SC(F)F)cc1 (centres undefined)	none (no result: SKKanGAS inh)
COc1ccc(C(=O)NNC(=O)c2ccc(C(C)(C)C)cc2)cc1	none
Cc1ccc(F)cc1NC(=O)c1sc2ncn(CC(=O)N3CCN(c4ccccn4)CC3)c(=O)c2c1C	none
CCOC(=O)c1c(C)[nH]c(C(=O)N/N=C/c2cc([N+](=O)[O-])ccc2O)c1C	SKKanGAS inh 80
Cc1ccc(Cn2c(C(CO)Nc3nc(-c4ccc(F)cc4)cs3)nc3ccccc32)cc1 (centres undefined)	SKKanGAS inh 80.4 (no result: KLF5 inh, IEC-6 tox)
O=C(N/N=C/c1ccc([N+](=O)[O-])s1)c1ccccc1Br	none (no result: CSC inhib)
CCOc1ccc(NC(=O)c2ccc(N3CC4CC(C3)c3cccc(=O)n3C4)c(NC(=O)c3cccnc3)c2)cc1 (centres undefined)	none
CCOc1ccc(C(=O)O/N=C(\N)c2ccccn2)cc1	aSyn 5UTR inh 62
COc1ccc(C(C(=O)NC(C)(C)C)N(C(=O)CCC(=O)Nc2cc(C)on2)c2c(C)cccc2C)cc1 (centres undefined)	none (no result: CSC inhib)
c1cc(SC2CCCCC2)cc(-c2nc3cnccn3c2NC2CCCCC2)c1	CSC inhib 104 (no result: KLF5 inh, IEC-6 tox, aSyn 5UTR inh, SKKanGAS inh)
CNC(=O)c1c(NC(=O)c2ccc(S(=O)(=O)N3CCCc4ccccc43)cc2)sc2c1CCN(C)C2	CSC inhib 76
C/C(=N\Nc1nc(N2CCCCCC2)nc(N2CCCCCC2)n1)c1ccccc1	SKKanGAS inh 59
O=C(Nc1ccccc1C(=O)Nc1ccccc1C(=O)O)c1ccccc1	none
O=C(Nc1ccc(Oc2ccc(NC(=O)Nc3ccc([N+](=O)[O-])cc3)cc2)cc1)Nc1ccc([N+](=O)[O-])cc1	aSyn 5UTR inh 91
CCOC(=O)Nc1sc2c(c1C(=O)OCC)CCC2	none
COc1ccc2sc(-c3ccccc3OC)c(-c3ccc(OC)nc3)c2c1	none (no result: KLF5 inh, IEC-6 tox, aSyn 5UTR inh, SKKanGAS inh)
FC(F)(F)c1cccc(NC(=S)NCc2ccc(Cl)cc2)c1	SKKanGAS inh 73
CCCCCOc1ccc(C(=O)CCC(=O)Nc2ccc(NC(C)=O)cc2)cc1	none (no result: CSC inhib)
N#CC1=C(N)N2C(=C(C#N)C1c1ccc(Br)cc1)Nc1ccccc12 (centres undefined)	CSC inhib 114
O=C(O)c1cc(NC(=O)c2ccc([N+](=O)[O-])cc2)cc(NC(=O)c2ccc([N+](=O)[O-])cc2)c1	none
CCc1ccc(/C=c2\s/c(=C\C(=O)C(C)(C)C)[nH]c2=O)cc1	SKKanGAS inh 102
O=C1c2c(O)ccc(O)c2C(=O)c2c(NCCNCCO)ccc(NCCNCCO)c21	CSC inhib 97 (no result: KLF5 inh, IEC-6 tox, aSyn 5UTR inh, SKKanGAS inh)
Cc1cccc(N2C(=O)C(O)=C(C(=O)c3cccs3)C2c2cccc(Oc3ccccc3)c2)n1 (centres undefined)	SKKanGAS inh 65
CCCCc1ccc(NC(=S)NCc2ccccc2OC)cc1	SKKanGAS inh 59
CC(NC(=O)Nc1nnc(C(F)(F)F)s1)(C(F)(F)F)C(F)(F)F	SKKanGAS inh 84
CCn1c(=O)c(C(=O)NNC(=O)c2ccccc2)c(O)c2ccccc21	SKKanGAS inh 53.5
O=C(NC(=S)Nc1ccc(N2CCCCC2)c(Cl)c1)c1cccs1	CSC inhib 81
CSc1nc(Oc2ccc3ccccc3c2)c2sccc2n1	aSyn 5UTR inh 82, SKKanGAS inh 54
O=C(COC(=O)c1ccccc1[N+](=O)[O-])Nc1nnc(-c2ccccc2)o1	none (no result: KLF5 inh, IEC-6 tox)
C=CCn1c(COc2ccc(Cl)cc2)nnc1SCC(=O)N/N=C/c1cccc(O)c1	none
CCC1CCCCN1CCCNC(=O)c1ccc2c(=O)n(CCOC)c(=O)[nH]c2c1 (centres undefined)	none
Nc1ccccc1N=Cc1ccc(-c2cccc(Cl)c2)o1	CSC inhib 77
O=C(N/N=C/c1ccc([N+](=O)[O-])s1)c1ccccc1	aSyn 5UTR inh 68 (no result: CSC inhib)
O=C1N/C(=N\N=C\c2ccccn2)SC1Cc1cccc(SC(F)F)c1 (centres undefined)	CSC inhib 111, SKKanGAS inh 94
CCOC(=O)/C(=N\Nc1ccc(OC)cc1)c1csc(Nc2ccccc2)n1	CSC inhib 104, SKKanGAS inh 60
O=C(NCCCN1CCOCC1)c1ccc(Sc2ccccc2Cl)c([N+](=O)[O-])c1	none
Cn1nnnc1Sc1ncnc2scc(-c3ccc(Cl)cc3)c12	CSC inhib 83 (no result: KLF5 inh, IEC-6 tox, aSyn 5UTR inh, SKKanGAS inh)
COc1cc(/C=N\NC(=O)C2COc3ccccc3O2)cc(OC)c1O (centres undefined)	none
CCCn1c(/C=N/Nc2nc3ccccc3[nH]2)nc2ccccc21	none (no result: CSC inhib, aSyn 5UTR inh, SKKanGAS inh)
NS(=O)(=O)c1ccc(CCNS(=O)(=O)c2cccc(C(=O)O)c2)cc1	none
Cc1ccc(-c2cc(C(=O)N/N=C/c3c(C)nn(-c4ccccc4)c3C)[nH]n2)cc1	aSyn 5UTR inh 66 (no result: CSC inhib)
COC(=O)[C@]1(Cc2ccccc2)N[C@H](c2ccc(SC3CCCCC3)c(OC)c2)[C@@H]2C(=O)N(C)C(=O)[C@@H]21	none (no result: KLF5 inh, IEC-6 tox, aSyn 5UTR inh, SKKanGAS inh)
CCN(CC)CCOc1ccc(/C(=C(\Cl)c2ccccc2)c2ccccc2)cc1	CSC inhib 103 (no result: KLF5 inh, IEC-6 tox)
O=C(NC(=S)NCc1ccccc1)c1cccs1	none
COCC(=O)N/N=C(\C)CC(=O)NCc1ccco1	none
CCc1cccc2c(C(=O)COC(=O)/C=C/c3ccc(O)c(OC)c3)c[nH]c12	SKKanGAS inh 51
COc1ccc(-c2n[nH]c(C(F)(F)F)c2-c2cc3ccccc3o2)c(O)c1	CSC inhib 102, SKKanGAS inh 99
COc1ccc(NS(=O)(=O)c2cc(NC(=O)/C=C/c3ccccc3OC)ccc2N2CCCCC2)cc1	none (no result: CSC inhib)
COc1ccc(C2=COc3ccccc3C(=O)N2)cc1	none
Cc1ccc(NC(=O)c2ccc(=O)[nH]n2)cc1S(=O)(=O)Nc1ccccc1Cl	none (no result: KLF5 inh, IEC-6 tox, aSyn 5UTR inh, SKKanGAS inh)
O=c1oc2ccccc2cc1-c1cn2cccnc2n1	none
O=C(CN1CCN(C(=O)c2c(F)cccc2F)CC1)Nc1ccccc1C(F)(F)F	none
COc1ccccc1/C=C/c1nc2ccc(OC(C)=O)cc2c(=O)o1	none
Cc1c(Cl)cccc1NC(=S)NCCC(C)C	none
O=C(Nc1nnc(C2CC2)o1)c1ccc(S(=O)(=O)N2CCCc3ccccc32)cc1	aSyn 5UTR inh 63, SKKanGAS inh 91 (no result: KLF5 inh, IEC-6 tox)
Oc1c(I)cc(I)c2cccnc12	SKKanGAS inh 92 (no result: CSC inhib)
O=C(NCCNC(=O)c1cc(OCC(F)(F)F)ccc1OCC(F)(F)F)Nc1cccc(C(F)(F)F)c1	none
Cc1ccc(Cl)cc1N1CCN(C(=O)c2ccc3c(c2)CCN3S(C)(=O)=O)CC1	none (no result: CSC inhib)
COC(=O)c1cn(NC(=O)Cc2ccccc2Br)c(=O)c2ccccc12	none
CN1CCN(S(=O)(=O)c2cccc(C(=O)NCc3ccccc3Cl)c2)CC1	none
Cc1cccc(C(=O)OCC(=O)Nc2nnc(-c3ccccc3)o2)c1O	SKKanGAS inh 98 (no result: KLF5 inh, IEC-6 tox)
CCc1c(C)c(C#N)c2nc3ccccc3n2c1Cl	aSyn 5UTR inh 105 (no result: CSC inhib)
Cc1ccc(N/N=C2\CS(=O)(=O)N(C)c3ccsc32)cc1	SKKanGAS inh 101
C[C@H](NC(=O)c1ccc(Cl)cc1)C(=O)NNC(=O)c1cccs1	none (no result: KLF5 inh, IEC-6 tox, aSyn 5UTR inh, SKKanGAS inh)
CCC(C)c1ccccc1NC(=O)C(C)OC(=O)c1ccco1 (centres undefined)	none (no result: KLF5 inh, IEC-6 tox, CSC inhib)

Assay outcomes from PubChem BioAssay.
